HSF1 inh: HSF1 inhibitors in luciferase reporter cells, primary screen, cell-based, NIH3T3, luminescence | NIH3T3-HGL HSE-luciferase, MG132-induced, luminescence 8 h; active compounds read low | AID 2098, 2009 | activity change, negative = inhibition, % at 7.5 µM (by protocol) | 300,000 compounds, 0.77% hits;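 active means more than half of replicate wells show activity change below -50%, luminescence cut by over half; inconclusive means some wells, but at most half, below -50%; inactive means no replicate well below -50%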;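 further: luciferase reports HSF-1 transcriptional activity via heat shock element; 0% = median of DMSO wells and -100% = zero luminescence signal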
HSF1 activator: HSF-1 activators, primary screen, NIH3T3-HGL cells, MG132 stress, luminescence, single point | NIH3T3-HGL HSF-1 luciferase reporter, 8 h; 100% = twice DMSO control signal | activation, % at 9 µM | 300,000 compounds, 1.7% hits;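 active means mean replicate activation of at least 50% with a set share of replicates each reaching 50%; inconclusive means only one of those two conditions met; inactive means mean below 50% and too few replicates reaching it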;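 further: 0% = median of the neutral control wells and 100% = twice that signal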
Wnt bcat act: Wnt/beta-catenin pathway activators, primary screen, cell-based, plate reader, single point | activation, % at 9.35 µM | 300,000 compounds, 1.2% hits | Wnt/beta-catenin reporter cell assay, activator; in the data active means activation above about 30%, passing the limit was not always enough; inconclusive means no clear call, values can overlap the other calls;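 further: 0% = neutral control wells and 100% = positive control wells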
MITF TRPM1 HTS: activators of MITF-driven TRPM1 promoter reporter, primary screen, cell-based, SK-MEL-5, luciferase, single point; SK-MEL-5 TRPM1-promoter luciferase, 24 h; % of positive control, neutral wells = 0; activation, % at 12.5 µM; 300,000 compounds, 0.75% hits; AID 588334, 2011;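 active means mean activation of at least 80% with every replicate also reaching 80%; inconclusive means mean reaches 80% but some replicate falls short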;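 further: 0% = neutral control wells and 100% = parthenolide positive control wells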
esBAF inh: Bmi1 luciferase reporter increase in mESCs, primary screen, esBAF inhibitor project, mouse ES cells, Bmi1 luciferase knock-in, single point. 350,000 compounds, 2% hits. 24 h; 100% = twice the neutral-well signal. reporter increase, % at 12.5 µM; in the data active means activation above about 40%; inconclusive means no clear call, values can overlap the other calls;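 further: 0% = median of the plate's neutral control wells and 100% = double that signal; a rise in the Bmi1 reporter signal indicates esBAF inhibition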
An asterisk follows results filed as active; u = inconclusive; x = no result given. Compounds with a hit are over-represented: about 3.9% of the library has one in this group of screens.

SMILES	HSF1 inh	HSF1 activator	Wnt bcat act	MITF TRPM1 HTS	esBAF inh
Cc1cc(C)n(C(N)=NC(=O)c2ccccc2)n1	x	x	43*	x	x
C[C@@H]1CN([C@@H](C)CO)S(=O)(=O)c2ccc(C3=CCCCC3)cc2O[C@H]1CN(C)Cc1cncnc1	x	x	x	x	1
COc1ccc(N(CC(=O)Nc2cccc(C(F)(F)F)c2)S(C)(=O)=O)cc1	3	9	2	x	10
CC1=C(C(=O)Nc2ccc(CC(=O)NCc3ccccc3C)cc2)SCCO1	3	14	10	59	49*
CN1CCN(c2ccc(-c3ccnn3C(=O)Nc3ccccc3)cc2)CC1	9	39	44*	49	x
Cc1ccc(-c2ccc(CCC(=O)O)n2-c2ccc(O)cc2)cc1	2	-4	x	1	-4
N/C(=N\OC(=O)c1ccccc1)c1ccccn1	-65*	-70	-3	-56	-77
CC(=O)c1ccc(N=Nc2c(C)[nH][nH]c2=O)cc1	-2	4	23	x	x
C=CCOc1ccc(/C=C2\SC(=S)N(N3CCOCC3)C2=O)cc1	0	8	42*	x	x
CC(CC(=O)Nc1ccc2c(c1)OCCO2)c1ccccc1 (centres undefined)	8	0	56*	x	55*
Cc1ccc(OCc2cc(C(=O)N(C)CC3CCOCC3)no2)cc1C	29	20	17	96*	69*
O=C(CN1CCN(Cc2ccc(Cl)cc2)CC1)N/N=C/c1cccc(F)c1	-4	-2	43*	x	x
CC(=O)Nc1ccc(C(=O)N2CCCCC2c2cc(C(=O)Nc3cccc(C#N)c3)no2)cc1 (centres undefined)	x	x	4	x	-7
COC(=O)C[C@H]1CC[C@@H](NS(=O)(=O)c2ccccc2F)[C@H](CO)O1	x	x	x	x	2
COc1ccc(C(=O)/C=C/c2ccc(N3CCCCC3)c([N+](=O)[O-])c2)c(OC)c1	50	68*	x	-2	x
COc1ccc(C(=O)Cc2nnc(C)s2)c(OC)c1	0	-8	5	39	x
CC(=C/c1ccco1)/C=N/N1CCN(c2ccccc2)CC1	22	39	x	x	49*
O=C1OC2(CCCCC2)OC(=O)C1=CNc1ccc2c(c1)OCO2	-1	5	x	35	57*
Cc1ncoc1C(=O)Nc1ccc(Oc2ccccc2)cc1	28	52*	x	38	39
COc1ccc2c(c1)CCc1c(C(=O)NCCCn3ccnc3)noc1-2	-5	-6	x	9	15
Cc1ccccc1-c1ccc2c(c1)O[C@@H](CN(C)Cc1ccc(C(=O)O)cc1)[C@H](C)CN([C@@H](C)CO)S2(=O)=O	x	x	x	x	-4
COc1ccc(Cn2nnc(C(=O)Nc3ccc(F)cc3)c2N)cc1	10	2	3	13	9
CCOc1ncccc1C(=O)OCC(=O)c1cc(C)n(Cc2ccco2)c1C	12	10	46*	41	58*
CC1CCc2sc(C(=O)NC(C)C3CCCO3)cc2C1 (centres undefined)	25	39	2	30	x
CC[N+](C)(CC)CCC/C(=N/O)C(O)(c1ccccc1)c1ccccc1	5	0	33*	x	x
SMILES	HSF1 inh	HSF1 activator	Wnt bcat act	MITF TRPM1 HTS	esBAF inh
O=C(/C=C/c1ccco1)Nc1nc(-c2ccccn2)cs1	-1	11	-2	6	x
Cc1ccc(N/C=C/C(=O)c2cccs2)cc1C	9	37	4	3	x
C[C@H](NC(=O)[C@@H]1Cc2ccccc2CN1)C(=O)Nc1ccc2c(c1)OCCO2	-7	1	-1	13	4
CSCC[C@H](NC(=O)[C@@H]1Cc2ccccc2CN1)C(=O)Nc1ccc2c(c1)OCCO2	-52*	-61	15	5	-19
O=C(N[C@@H]1CC[C@@H](CCNS(=O)(=O)c2cccc(Cl)c2)O[C@@H]1CO)c1ccccc1	x	x	x	x	2
Cc1ccc(OCCNc2ccc(C(F)(F)F)cc2[N+](=O)[O-])cc1	19	32	x	16	x
CCCCn1c(-c2cccs2)nc2oc3ccccc3c(=O)c2c1=O	3	2	2	x	x
CO[C@H]1CN(C)C(=O)c2cc(NC(=O)C3CCCCC3)ccc2OC[C@H](C)NC[C@H]1C	x	x	x	x	2
COc1ccc(/C=C(\C#N)C(=O)Nc2cccc(C)n2)cc1	52	71*	5	-16	20
Oc1nc(Nc2ccccc2)sc1/C=C1\C=Nc2ccccc21	74	101*	23	88*	61*
CC1CCCC(NC(=O)COC(=O)c2cc3ccccc3oc2=O)C1C (centres undefined)	x	x	18	65	68*
CC1(C)Cc2nc3sc4c(=O)n(Cc5ccccc5)cnc4c3cc2CS1	13	19	-1	1	x
Cc1nc2c3cc(Cl)ccc3n(CCN3CCCCC3)c2s1	17	60*	x	-23	51*
Fc1cccc(Cc2c(-c3ccco3)nc3c4ccccc4ccn23)c1	x	x	16	x	72*
CO[C@@H]1CC[C@H]2CCOc3c(C#N)cccc3C(=O)N(C)C[C@H](c3ccccc3)CC(=O)N(C)C[C@@H]1O2	x	x	x	x	5
COC(=O)c1cc(NC(=O)c2ccc(C)cc2)c(=O)oc1C	12	3	2	9	45*
CC(=O)Nc1cccc(-c2nc3ccc(NC(C)=O)cc3s2)c1	4	27	u	90*	54*
CC(C)CC(=O)NC(=S)Nc1ccc(Cl)cn1	-4	16	8	69	49*
COCCn1c(C(C)C)nc2oc3ccccc3c(=O)c2c1=O	-4	-6	0	5	-3
CCc1nnc(N/N=C/c2ccccc2Cl)n1N	61	72*	x	25	-37
N#C[C@H]1[C@H](c2ccccc2)[C@H](CO)N1C(=O)CCN1CCCCC1	x	x	x	x	-2
COc1ccc(/C=C(/C(=O)c2cccs2)N2C=CC=CC2=C(C#N)C#N)cc1	99	177*	-8	-57	x
O=C(Cc1ccccc1)N[C@H]1CC[C@H](CC(=O)N2CCOCC2)O[C@H]1CO	x	x	x	x	-4
O=C(C[C@@H]1CC[C@@H](NC(=O)c2ccc3c(c2)OCO3)[C@@H](CO)O1)NC1Cc2ccccc2C1	x	x	x	x	0

Assay outcomes deposited in PubChem BioAssay by Broad Institute.
